Data published in PubChem BioAssay.
Potency and affinity values are given separately. Inconclusive results are not listed. Activity calls are given as the source filed them. Unless noted, the rule behind the calls is not given here.

What was measured:
[1] = PAX8 transcriptional activity inhibition in RMG-I – RMG-I cells, luciferase, cherry-pick, dose response (AID 687027;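 active = every replicate test run called active, with the signal dropping as expected and potency within twice the top valid dose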)
[2] = RMG-1 ovarian cancer cell viability loss – cherry-pick, dose response (AID 687029;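 active = signal drop whose fitted half-maximal concentration is at most twice the top valid dose, in every test run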;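 note: cells exposed to compound for 96 hours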)
[3] = IOSE-T80 viability loss, PAX8-independent line – cell-based, cherry-pick, selectivity assay for PAX8 inhibitor project, dose response (AID 687032;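 active = fitted half-maximal concentration for viability loss no higher than twice the top valid dose, in every repeat run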;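 note: cells exposed to compound for 96 h before reading; 0% = neutral control wells and -100% = 2 µM mitoxantrone kill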)
[4] = CMV-driven luciferase expression suppression in HEK293 – cell-based, luminescence, dry powder, counter-screen for Pax8 inhibitor project, dose response (AID 743020;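 active = signal-lowering compounds whose fitted half-maximal concentration is at or below twice the top tested dose in every run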;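 note: HEK293 cells stably expressing the CMV luciferase reporter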)
[5] = general cell-killing toxicity readout – plate reader, dry powder samples, cytotoxicity control for PAX8 inhibitor project, dose response (AID 743021)
[6] = IGROV1 cell killing – plate reader, dry powder samples, PAX8 inhibitor project, dose response (AID 743043);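 note: more negative means fewer viable cells or more cytotoxicity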
[7] = OVCAR-3 cell viability loss – plate reader, dry powder samples, PAX8 inhibitor project, dose response (AID 743044); details: max activity: at 35 µM, stronger effect = lower value unless noted
[8] = toxicity toward immortalized ovarian surface epithelium – cell-based, plate reader, dry powder samples, cytotoxicity control for PAX8 inhibitor project, dose response (AID 743045);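 note: 0% = neutral control median and -100% = positive control median; more negative values mean more cell killing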
[9] = A2780 cell killing – plate reader, dry powder samples, cytotoxicity control, dose response (AID 743046);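 note: 0% = neutral control wells and -100% = cytotoxic reference compound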
[10] = OVCAR8 cell viability loss – plate reader, dry powder samples, PAX8 project, dose response (AID 743197)

O=C(Cc1ccccn1)N[C@@H]1CC[C@@H](CCn2cc(-c3ccccc3)nn2)O[C@H]1CO
inactive: outcome [1] | outcome [2] | outcome [3] | outcome [4] | outcome [5] | outcome [6] | max activity [7] 6.29% | outcome [8] | outcome [9] | outcome [10]

COc1ccc(-c2ccc3c(c2)[C@H]2[C@H](CCN2C(=O)Cc2cccnc2)[C@H](CO)N3C)cc1
inactive: outcome [1] | outcome [2] | outcome [3] | outcome [4] | outcome [5] | outcome [6] | max activity [7] 35.5% [at 0.26 µM, stronger effect = lower value] | outcome [8] | outcome [9]

COc1ccc(NC(=O)N2CCCCN3[C@@H](CO)[C@@H](c4ccc(C5=CCCC5)cc4)[C@@H]3C2)cc1
inactive: outcome [1] | outcome [2] | outcome [3] | outcome [4] | outcome [5] | outcome [6] | outcome [8]

C[C@H]1CCCCO[C@H](CN(C)Cc2ccccc2)[C@@H](C)CN([C@@H](C)CO)C(=O)c2cc(NC(=O)Nc3ccc(C(F)(F)F)cc3)ccc2O1
inactive: outcome [1] | outcome [2] | outcome [3] | outcome [4] | outcome [5] | outcome [8] | outcome [9]

CC=Cc1ccc2n(c1=O)C[C@H]1[C@H](CO)[C@@H](C(=O)NC3CCC3)N(CC)[C@@H]21 (mixture of isomers)
inactive: outcome [1] | outcome [2] | outcome [3] | outcome [4] | outcome [5] | outcome [6] | max activity [7] 9.45% | outcome [8] | outcome [9] | outcome [10]

O=C(C[C@@H]1C[C@@H]2c3cc(NC(=O)Nc4ccccc4F)ccc3O[C@@H]2[C@H](CO)O1)NCc1ccc(Oc2ccccc2)cc1
inactive: outcome [1] | outcome [2] | outcome [3] | outcome [4] | outcome [5] | outcome [6] | max activity [7] 14% [at 0.5 µM, stronger effect = lower value] | outcome [8] | outcome [9] | outcome [10]

COc1ccc(-c2cn(CC[C@@H]3CC[C@H](NC(=O)Cc4ccccn4)[C@H](CO)O3)nn2)cc1
inactive: outcome [1] | outcome [2] | outcome [3] | outcome [4] | outcome [5] | outcome [6] | max activity [7] 27.6% [at 1 µM, stronger effect = lower value] | outcome [8] | outcome [10]

COc1ccccc1NC1=Nc2cccc3cccc1c23
inactive: outcome [1] | outcome [2] | outcome [3] | outcome [5]

O=[N+]([O-])c1ccc2nc(SCc3cn4ccccc4n3)[nH]c2c1
inactive: outcome [1] | outcome [2] | outcome [3] | outcome [5]

CCCCC(=O)N1CCN(c2ccc(OC)cc2[N+](=O)[O-])CC1
inactive: outcome [1] | outcome [2] | outcome [3] | outcome [5]

O=C(NC1CCCCCC1)C1c2ccccc2C(=O)N1Cc1cccs1 (centres undefined)
inactive: outcome [1] | outcome [2] | outcome [4] | outcome [5]

CC(=O)Nc1ccc(C(=O)CSc2cc(C)c3cccc(C)c3n2)cc1
inactive: outcome [1] | outcome [2] | outcome [3] | outcome [5]

Cc1nn(CCO)c2nc(-c3cccs3)cc(C(F)(F)F)c12
inactive: outcome [1] | outcome [2] | outcome [3] | outcome [5]

COc1ccc(O)c(C(c2c(C)[nH][nH]c2=O)c2c(C)[nH][nH]c2=O)c1
inactive: outcome [1] | outcome [2] | outcome [3] | outcome [5]

Fc1ccc(CSc2ccc(-c3ccco3)nn2)cc1
inactive: outcome [1] | outcome [2] | outcome [3] | outcome [5]

CCNC(=O)C1(C)CCN(C(=O)c2ccccc2F)C1 (centres undefined)
inactive: outcome [1] | outcome [2] | outcome [4] | outcome [5]

COc1ccc(-c2cn(CC[C@@H]3CC[C@H](NC(=O)Cc4ccccn4)[C@@H](CO)O3)nn2)cc1
inactive: outcome [1] | outcome [2] | outcome [3] | outcome [5] | outcome [6] | max activity [7] -8.11% [at 8 µM, stronger effect = lower value] | outcome [8] | outcome [9] | outcome [10]

Cc1cccc(OCc2nc(-c3cccnc3)no2)c1
inactive: outcome [1] | outcome [2] | outcome [3] | outcome [5]

O=C(/C=C/c1ccco1)Nc1nc(-c2ccccc2)cs1
inactive: activity change, negative = inhibition [1] 99.9% [at 8 µM] | outcome [2] | outcome [3] | outcome [5]

O=C(Cc1ccccc1)c1ccccc1C(=O)N1CCCCC1
inactive: outcome [1] | outcome [2] | outcome [4] | outcome [5]

CCN(C(=O)COC(=O)c1ccc(S(=O)(=O)N2CCCc3ccccc32)cc1)C1CCS(=O)(=O)C1 (centres undefined)
inactive: outcome [1] | outcome [2] | outcome [3] | outcome [5]

O=C(CCN1C(=O)/C(=C/c2ccccc2Cl)SC1=S)Nc1ccccc1C(=O)O
inactive: outcome [1] | outcome [2] | outcome [4] | outcome [5]

CC(=O)N/C(=C\c1ccccc1)C(=O)OCC(=O)NC1CCCC1
inactive: outcome [1] | outcome [2] | outcome [4] | outcome [5]

O=C(O)CC(NC(=O)C1c2ccccc2Oc2ccccc21)c1ccc(OC2CCCC2)cc1 (centres undefined)
inactive: outcome [1] | outcome [2] | outcome [4] | outcome [5]

Cc1cc(=O)oc2ccc(OC(=O)CN3C(=O)c4cccc([N+](=O)[O-])c4C3=O)cc12
inactive: outcome [1] | outcome [2] | outcome [3] | outcome [5]

O=C(Cc1ccc(F)cc1)OCC(=O)N1CCN(S(=O)(=O)c2ccc(Cl)cc2)CC1
inactive: outcome [1] | outcome [2] | outcome [4] | outcome [5]

O=C(Nc1ccccc1)N1CCCCN2[C@@H](CO)[C@@H](c3ccc(C#Cc4ccccc4)cc3)[C@@H]2C1
inactive: outcome [1] | outcome [2] | outcome [4] | outcome [5]

COc1ccc(OCCNC(=O)/C=C/c2ccc([N+](=O)[O-])cc2)cc1
inactive: outcome [1] | outcome [2] | outcome [4] | outcome [5]

COC1OC(COCc2ccccc2)C2OC(C)(C)OC2C1O (centres undefined)
inactive: outcome [1] | outcome [2] | outcome [4] | outcome [5]

COc1ccc2oc(C)c(C(=O)c3ccc([N+](=O)[O-])cc3)c2c1
inactive: outcome [1] | outcome [2] | outcome [3] | outcome [5]

Cc1cccc(C(=O)Oc2ccc(/C=N/NC(=O)c3ccccc3O)cc2)c1
inactive: outcome [1] | outcome [2] | outcome [3] | outcome [5]

COc1ccc(-n2nc([N+](=O)[O-])c(=NCc3cccnc3)n2O)cc1
inactive: outcome [1] | outcome [2] | outcome [4] | outcome [5]

O=C(CSc1cccc[n+]1[O-])Nc1cc(S(=O)(=O)N2CCOCC2)ccc1N1CCOCC1
inactive: outcome [1] | outcome [2] | outcome [3] | outcome [5]

COc1ccc(C2CC(c3ccc(Br)cc3)=NN2C(=S)Nc2ccccc2)cc1 (centres undefined)
inactive: outcome [1] | outcome [2] | outcome [3] | outcome [5]

Cc1cc(OCCCn2cnc3ccccc3c2=O)ccc1[N+](=O)[O-]
inactive: outcome [1] | outcome [2] | outcome [4] | outcome [5]

O=C(/C=C/c1c(Cl)nc2ccccn12)Nc1ccc(F)cc1
inactive: outcome [1] | outcome [2] | outcome [3] | outcome [5]

CCCCC1Cc2[nH]c(=S)[nH]c(=O)c2C(c2ccc(F)cc2)O1 (centres undefined)
inactive: outcome [1] | outcome [2] | outcome [4] | outcome [5]

O=C(O)C1C=CC(C(=O)O)c2ccccc21 (centres undefined)
inactive: outcome [1] | outcome [2] | outcome [4] | outcome [5]

COc1ccc(NC(=O)c2nn(C34CC5CC(CC(C5)C3)C4)cc2[N+](=O)[O-])cc1
inactive: outcome [1] | outcome [2] | outcome [4] | outcome [5]

O=C1c2cccc3c(O)ccc(c23)C(=O)N1c1ccc(Cl)cc1
inactive: outcome [1] | outcome [2] | outcome [3] | outcome [5]

CC1CCN(CCOc2ccc(OCc3ccccc3)cc2)CC1
inactive: outcome [1] | outcome [2] | outcome [3] | outcome [5]

O=[N+]([O-])c1cccc(-c2nnc(-c3ccc4c(c3)OCO4)o2)c1
inactive: outcome [1] | outcome [2] | outcome [4] | outcome [5]

Nc1ncn([C@H]2C[C@H](O)[C@@H](CO)O2)c(=O)n1
inactive: outcome [1] | outcome [2] | outcome [4] | outcome [5]

Cc1ccc(/C=N/NC(=O)c2ccccn2)o1
inactive: activity change, negative = inhibition [1] 80.8% [at 8 µM] | outcome [2] | outcome [3] | outcome [5]

O=C(CSc1nc2ccccc2s1)NCCOc1ccccc1
inactive: outcome [1] | outcome [2] | outcome [3] | outcome [5]

CCOC(=O)C1(Cc2ccc(OC)cc2)CCN(C(=O)CN2CCCCC2=O)CC1
inactive: outcome [1] | outcome [2] | outcome [3] | outcome [5]

Oc1ccc(F)c2cccnc12
inactive: outcome [3]

Cc1ccc(-c2ccc([C@@H]3[C@H](CO)N4CCCCN(C(=O)Nc5cccc(F)c5)C[C@@H]34)cc2)cc1
inactive: outcome [9]

CN(C)CC#Cc1ccc([C@@H]2[C@H](CO)N3CCCCN(C(=O)Nc4ccc(F)cc4)C[C@@H]23)cc1
inactive: outcome [9]

Cc1cc(=O)n2c3c(c4c(cc13)c(CN(C)C)cc(=O)n4C)OC2
inactive: outcome [2] | outcome [3]

CCC[C@H](CN[C@@H](CNC)[C@H](C)CC)NCCc1cc(C(F)(F)F)cc(C(F)(F)F)c1
inactive: outcome [2] | outcome [3]

OCC1OC(n2cnc3c(NCc4ccco4)ncnc32)C(O)C1O (centres undefined)
inactive: outcome [2] | outcome [3]

O=c1c2ccccc2cnn1-c1nc2ccccc2[nH]1
inactive: outcome [2] | outcome [3]

CC1OC(CC(=O)O)CC2=C1C(=O)c1c(O)cccc1C2=O (centres undefined)
inactive: outcome [2] | outcome [3]

CN1CCN(CCCNC(=O)c2ccc(/C=C3\Oc4ccccc4N(Cc4ccc(Cl)cc4)C3=O)cc2)CC1
inactive: outcome [2] | outcome [3]

COc1ccc(-c2sc3ccccc3c2-c2ccc(OCCN(C)C)cc2)cc1
inactive: outcome [2] | outcome [3]

CC1CCN(c2ccc(-c3cccc(NC(=O)C(F)(F)F)c3)nn2)CC1
inactive: outcome [2] | outcome [3]

Cc1ccc(-n2nc(C)c(NC(=O)CCl)c2C)cc1C
inactive: outcome [2] | outcome [3]
